Laboratory results reported in PubChem BioAssay AID1159580 (chemical genetic matrix, 2015).
Hit rate of the full screen: of about 5,500 compounds, about 2,000 (36%) were called active. Another 18% or so got no clear call; they are omitted. Rule as the data show it: active = normalized growth mostly below about 0.91 (no sharp cut-off); inconclusive = no clear call, values can overlap the other calls; inactive = mostly above about 0.92. The list shows a part of the results.

Test: chemical genetic growth profiling, strain panel (AID 1159580);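 also: tested at 20 µM; growth read once vehicle control cultures reached saturation at 30 °C; 1 = growth at the plate median or of vehicle wells; lower values mean less growth of the strain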
Conditions: growth OD

Measured: normalized growth

CC1=C2CCC3C(CC[C@]4(C)C(=O)CCC34)[C@@]2(C)CCC1=O (some centres not stated)
active: S. cerevisiae deletion strains, locus YLR039C, strain RIC1, stronger effect = lower value 0.587 | S. cerevisiae deletion strains, locus YLR262C, strain YPT6 (second series), stronger effect = lower value 0.655 | S. cerevisiae deletion strains, locus YLR418C, strain cdc73, stronger effect = lower value 0.771 | S. cerevisiae deletion strains, locus YMR223W, strain ubp8, stronger effect = lower value 0.9 | S. cerevisiae deletion strains, locus YNL071W, strain lat1, stronger effect = lower value 0.863 | S. cerevisiae deletion strains, locus YNL307C, strain MCK1, stronger effect = lower value 0.695 | S. cerevisiae deletion strains, locus YNR052C, strain pop2, stronger effect = lower value 0.89 | S. cerevisiae deletion strains, locus YOR184W, strain ser1, stronger effect = lower value 0.719 | S. cerevisiae deletion strains, locus YPL078C, strain atp4, stronger effect = lower value 0.887
inactive: S. cerevisiae deletion strains, locus YJR075W, strain HOC1, stronger effect = lower value 0.968 | S. cerevisiae deletion strains, locus YKL009W, strain mrt4, stronger effect = lower value 0.948 | S. cerevisiae deletion strains, locus YKL068W, stronger effect = lower value 0.985 | S. cerevisiae deletion strains, locus YKL085W, strain MDH1 (second series), stronger effect = lower value 0.983 | S. cerevisiae deletion strains, locus YKL085W, strain MDH1, stronger effect = lower value 0.983 | S. cerevisiae deletion strains, locus YKL160W, strain elf1, stronger effect = lower value 0.936 | S. cerevisiae deletion strains, locus YKL190W, strain CNB1, stronger effect = lower value 0.98 | S. cerevisiae deletion strains, locus YKR001C, strain vps1, stronger effect = lower value 0.9 | S. cerevisiae deletion strains, locus YKR026C, strain gcn3, stronger effect = lower value 0.998 | S. cerevisiae deletion strains, locus YKR091W, strain srl3, stronger effect = lower value 0.985 | S. cerevisiae deletion strains, locus YLL001W, strain dnm1, stronger effect = lower value 0.937 | S. cerevisiae deletion strains, locus YLL026W, stronger effect = lower value 0.994 | S. cerevisiae deletion strains, locus YLL041C, strain sdh2, stronger effect = lower value 0.984 | S. cerevisiae deletion strains, locus YLR027C, strain aat2, stronger effect = lower value 0.948 | S. cerevisiae deletion strains, locus YLR058C, strain SHM2, stronger effect = lower value 0.976 | S. cerevisiae deletion strains, locus YLR102C, strain apc9, stronger effect = lower value 0.977 | S. cerevisiae deletion strains, locus YLR113W, strain HOG1, stronger effect = lower value 0.974 | S. cerevisiae deletion strains, locus YLR221C, strain rsa3, stronger effect = lower value 0.994 | S. cerevisiae deletion strains, locus YLR258W, strain gsy2, stronger effect = lower value 0.959 | S. cerevisiae deletion strains, locus YLR262C, strain YPT6, stronger effect = lower value 0.613 | S. cerevisiae deletion strains, locus YLR268W, strain sec22, stronger effect = lower value 1.02 | S. cerevisiae deletion strains, locus YLR320W, strain mms22, stronger effect = lower value 0.94 | S. cerevisiae deletion strains, locus YLR330W, strain CHS5, stronger effect = lower value 0.982 | S. cerevisiae deletion strains, locus YLR342W, strain FKS1 (second series), stronger effect = lower value 0.811 | S. cerevisiae deletion strains, locus YLR342W, strain FKS1, stronger effect = lower value 0.951 | S. cerevisiae deletion strains, locus YLR357W, strain rsc2, stronger effect = lower value 1.01 | S. cerevisiae deletion strains, locus YLR370C, strain arc18, stronger effect = lower value 0.986 | S. cerevisiae deletion strains, locus YLR371W, strain rom2, stronger effect = lower value 0.983 | S. cerevisiae deletion strains, locus YLR384C, strain iki3, stronger effect = lower value 0.983 | S. cerevisiae deletion strains, locus YML016C, strain PPZ1, stronger effect = lower value 0.965 | S. cerevisiae deletion strains, locus YML032C, strain rad52, stronger effect = lower value 0.966 | S. cerevisiae deletion strains, locus YML120C, strain ndi1, stronger effect = lower value 0.955 | S. cerevisiae deletion strains, locus YML124C, strain tub3, stronger effect = lower value 0.969 | S. cerevisiae deletion strains, locus YMR058W, strain fet3, stronger effect = lower value 0.976 | S. cerevisiae deletion strains, locus YMR078C, strain ctf18, stronger effect = lower value 0.953 | S. cerevisiae deletion strains, locus YMR125W, strain sto1, stronger effect = lower value 0.993 | S. cerevisiae deletion strains, locus YMR129W, stronger effect = lower value 0.993 | S. cerevisiae deletion strains, locus YMR205C, strain PFK2, stronger effect = lower value 0.9 | S. cerevisiae deletion strains, locus YMR231W, strain pep5, stronger effect = lower value 0.976 | S. cerevisiae deletion strains, locus YMR263W, strain SAP30, stronger effect = lower value 0.971 | S. cerevisiae deletion strains, locus YMR307W, strain GAS1, stronger effect = lower value 0.759 | S. cerevisiae deletion strains, locus YNL067W, strain RPL9B, stronger effect = lower value 0.987 | S. cerevisiae deletion strains, locus YNL128W, strain TEP1, stronger effect = lower value 0.99 | S. cerevisiae deletion strains, locus YNL153C, strain GIM3, stronger effect = lower value 0.99 | S. cerevisiae deletion strains, locus YNL183C, strain NPR1, stronger effect = lower value 0.839 | S. cerevisiae deletion strains, locus YNL209W, strain ssb2, stronger effect = lower value 0.962 | S. cerevisiae deletion strains, locus YNL233W, strain BNI4, stronger effect = lower value 0.962 | S. cerevisiae deletion strains, locus YNL248C, strain rpa49, stronger effect = lower value 1.01 | S. cerevisiae deletion strains, locus YNL250W, strain rad50, stronger effect = lower value 0.951 | S. cerevisiae deletion strains, locus YNL271C, strain bni1, stronger effect = lower value 0.957 | S. cerevisiae deletion strains, locus YNL298W, strain CLA4, stronger effect = lower value 0.929 | S. cerevisiae deletion strains, locus YNL322C, strain KRE1 (second series), stronger effect = lower value 0.986 | S. cerevisiae deletion strains, locus YNL322C, strain KRE1, stronger effect = lower value 0.983 | S. cerevisiae deletion strains, locus YNR049C, strain mso1, stronger effect = lower value 0.997 | S. cerevisiae deletion strains, locus YOL006C, strain TOP1, stronger effect = lower value 0.729 | S. cerevisiae deletion strains, locus YOL012C, strain htz1 1.08 | S. cerevisiae deletion strains, locus YOL147C, strain pex11, stronger effect = lower value 0.959 | S. cerevisiae deletion strains, locus YOR001W, strain rrp6, stronger effect = lower value 1.01 | S. cerevisiae deletion strains, locus YOR061W, strain CKA2, stronger effect = lower value 0.979 | S. cerevisiae deletion strains, locus YOR069W, strain VPS5, stronger effect = lower value 0.973 | S. cerevisiae deletion strains, locus YOR070C, strain gyp1, stronger effect = lower value 0.959 | S. cerevisiae deletion strains, locus YOR080W, strain dia2, stronger effect = lower value 0.995 | S. cerevisiae deletion strains, locus YOR083W, strain WHI5, stronger effect = lower value 0.915 | S. cerevisiae deletion strains, locus YOR106W, strain vam3, stronger effect = lower value 0.944 | S. cerevisiae deletion strains, locus YOR136W, strain idh2, stronger effect = lower value 0.961 | S. cerevisiae deletion strains, locus YOR144C, strain elg1, stronger effect = lower value 0.958 | S. cerevisiae deletion strains, locus YOR231W, strain MKK1, stronger effect = lower value 0.955 | S. cerevisiae deletion strains, locus YOR265W, strain rbl2, stronger effect = lower value 0.985 | S. cerevisiae deletion strains, locus YOR270C, strain vph1, stronger effect = lower value 0.844 | S. cerevisiae deletion strains, locus YOR290C, strain snf2, stronger effect = lower value 0.898 | S. cerevisiae deletion strains, locus YOR316C, strain cot1, stronger effect = lower value 0.98 | S. cerevisiae deletion strains, locus YPL051W, strain arl3, stronger effect = lower value 0.921 | S. cerevisiae deletion strains, locus YPL055C, strain LGE1, stronger effect = lower value 0.871 | S. cerevisiae deletion strains, locus YPL106C, strain sse1, stronger effect = lower value 1 | S. cerevisiae deletion strains, locus YPL240C, strain hsp82, stronger effect = lower value 0.987 | S. cerevisiae deletion strains, locus YPL241C, strain CIN2, stronger effect = lower value 0.986 | S. cerevisiae deletion strains, locus YPL256C, strain CLN2, stronger effect = lower value 0.927 | S. cerevisiae deletion strains, locus YPR119W, strain clb2, stronger effect = lower value 0.979 | S. cerevisiae deletion strains, locus YPR141C, strain kar3, stronger effect = lower value 0.951 | S. cerevisiae deletion strains, locus YPR163C, strain tif3, stronger effect = lower value 0.927 | S. cerevisiae deletion strains, locus YPR167C, strain met16, stronger effect = lower value 0.972 | S. cerevisiae deletion strains, strain wtn01, stronger effect = lower value 0.964 | S. cerevisiae strains, strain wild type, stronger effect = lower value 0.942
